Source: PubChem BioAssay
FBPA Giardia inh = blocks Giardia fructose-bisphosphate aldolase activity | Potency, µM (titrated, usually from 59.6 µM), most hits filed as inhibitors | AID 2451 | purified Giardia FBPA | A8B2U2 | hit rate 0.71% among 290,000; further: nearly all actives have a fitted effect of over 55% in size
Target sequence (A8B2U2 whole entry, looked up): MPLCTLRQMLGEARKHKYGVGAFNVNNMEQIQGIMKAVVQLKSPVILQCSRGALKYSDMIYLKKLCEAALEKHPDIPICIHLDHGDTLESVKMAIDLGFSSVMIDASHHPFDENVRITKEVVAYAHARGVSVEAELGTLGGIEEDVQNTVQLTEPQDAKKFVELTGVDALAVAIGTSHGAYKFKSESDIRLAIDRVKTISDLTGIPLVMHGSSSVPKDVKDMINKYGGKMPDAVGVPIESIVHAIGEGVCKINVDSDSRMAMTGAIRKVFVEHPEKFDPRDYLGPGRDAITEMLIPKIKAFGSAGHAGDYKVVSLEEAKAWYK
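Giardia FBPA (40 nM reagent) was preincubated 10 min at RT with compound (up to 57.5 uM final), then substrate plus GAPDH/TPI/NAD/arsenate coupling system with diaphorase/resazurin was added; resorufin fluorescence (525/598 nm) was read after 20 min.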
Sm TGR block = S. mansoni TGR enzyme inhibition; Q962Y6; purified TGR, DTNB reduction, TNB absorbance 405 nm; Potency, µM (top dose mostly 114 µM), usual class: inhibitors; hit rate 3% among 360,000; AID 485364; further: nearly all actives have a fitted effect of over 60% in size
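TGR 20 nM + NADPH 100 uM (dispensed conc.), cpd preinc 15 min RT; start with NADPH (500 uM addition) then DTNB (15 mM addition). Kinetic TNB absorbance, 405 nm filter. Four-parameter Hill fit across titration.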
AmpC inh no detg = blocks E. coli AmpC beta-lactamase in detergent-free assay; AID 485341; P00811; AmpC nitrocefin hydrolysis, absorbance 480 nm, 0.0001% Triton; hit rate 0.52% among 330,000; Potency, µM (doses to about 57.1 µM), hits mostly inhibitors; further: nearly all actives have a fitted effect of over 20% in size
Target sequence (P00811 whole entry, looked up): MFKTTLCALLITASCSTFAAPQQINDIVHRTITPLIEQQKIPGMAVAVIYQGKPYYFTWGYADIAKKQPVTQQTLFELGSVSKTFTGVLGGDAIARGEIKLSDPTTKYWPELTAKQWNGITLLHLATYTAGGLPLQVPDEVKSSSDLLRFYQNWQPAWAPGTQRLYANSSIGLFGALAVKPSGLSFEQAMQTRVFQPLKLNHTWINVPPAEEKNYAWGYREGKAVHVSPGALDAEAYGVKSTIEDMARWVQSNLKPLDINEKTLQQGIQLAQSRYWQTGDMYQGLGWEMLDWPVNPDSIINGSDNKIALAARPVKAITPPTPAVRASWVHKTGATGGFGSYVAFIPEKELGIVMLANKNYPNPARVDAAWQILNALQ
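AmpC (5.3 nM in the dispensed reagent) in 20 mM phosphate pH 7.0 with 0.01% (detergent screen) or 0.0001% Triton X-100 was preincubated with compounds for 15 min at room temperature. Nitrocefin was then added from an 800 uM solution, and hydrolysis was followed at 480 nm.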
AmpC detergent = inhibitors of E. coli AmpC beta-lactamase with detergent. P00811. AmpC hydrolysis of nitrocefin, absorbance 480 nm, 0.01% Triton. Potency, µM (top dose mostly 114 µM), hits mostly inhibitors. hit rate 0.041% among 370,000; further: nearly all actives have a fitted effect of over 25% in size
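20 mM phosphate pH 7.0 + 0.01% (detergent screen) or 0.0001% Triton X-100; 5.3 nM AmpC reagent; cpd preinc 15 min RT; nitrocefin (800 uM stock) to start; A480 q20 s × 4 min; Activity was normalised to no-enzyme and no-compound control wells.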
Each line names hits and unclear results; the compound was inactive in the other large screens. Only some compounds are listed: those with a hit (about 3.6% of all), similar ones and a draw of the others. The call rests on the fitted dose curve; in most records, active means well fitted curve in the direction sought with a large enough effect; inconclusive means small, poorly fitted or top-dose-only effect, or another doubt; inactive means no such curve, though single readings can be large; an effect the other way counts as inactive or inconclusive.

Cc1cc(CN2CCN(c3cccc(C)c3C)CC2)cs1	none (no result: FBPA Giardia inh, AmpC inh no detg)
O=C(COc1ccc2c(c1)oc(=O)c1ccccc12)NCC1CCC(C(=O)O)CC1 (stereo not given)	AmpC detergent inconclusive
CCn1c(=O)c2cc(C(=O)N3CCN(C)CC3)sc2c2ccccc21	AmpC inh no detg 0.63µM
COc1ccc(C=C2C(=O)N(C)C(=O)N(C)C2=O)cc1CSc1ccccn1	Sm TGR block inconclusive
CSCC[C@H](NC(=O)Nc1ccc(Oc2ccccc2)cc1)C(=O)O	none
COc1cc(Cl)c(C)cc1NCC(=O)Nc1cccc(S(=O)(=O)N2CCCC2)c1	none (no result: FBPA Giardia inh)
O=C(Nc1ccc(CN2CCOCC2)cc1)c1ccc(-c2ccc(Cl)cc2Cl)o1	Sm TGR block 50µM
Cc1nnc2n(-c3ccccc3)c(=O)c3c4c(sc3n12)CCCC4	none
CC(C)C(=O)Nc1cc2c3c(c1)CCC(=O)N3CCC2	none
CCc1cc2c(=O)n(Cc3ccco3)c(SCc3c(C)noc3C)nc2s1	Sm TGR block 11µM, AmpC detergent inconclusive
CC(C)Cn1c(N)c(C(=O)COC(=O)c2cc(-c3ccco3)nc3ccccc23)c(=O)n(C)c1=O	Sm TGR block 6.3µM
O=C(COC(=O)CNS(=O)(=O)c1ccc(Cl)cc1)NC1CCCCC1	none (no result: FBPA Giardia inh)
CS(=O)(=O)N(Cc1cccc(CN(C(C(=O)O)c2ccccc2)S(C)(=O)=O)c1)C(C(=O)O)c1ccccc1 (stereo not given)	Sm TGR block 5µM
COc1ccc(C)cc1NC(=O)CSc1nc(=O)n(CCCN2CCOCC2)c2c1CCCC2	none (no result: FBPA Giardia inh)
Cn1ccc(C(=O)Nc2ccc(Br)cc2Br)n1	none
O=C(Nc1ccc(N2CCOCC2)cc1)Nc1ccc2nc(-c3ccco3)c(-c3ccco3)nc2c1	FBPA Giardia inh inconclusive, Sm TGR block 4.5µM
CCOc1cc(C2c3c(-c4ccccc4)n[nH]c3C(=O)N2c2ccc(C(=O)O)cc2)ccc1O (stereo not given)	Sm TGR block 25µM
CCOC(=O)c1ccc(NC(=O)CCS(=O)(=O)c2ccc(Br)s2)cc1	Sm TGR block 11µM
O=C(Nc1nncs1)c1cc(-c2ccco2)nc2ccccc12	none (no result: FBPA Giardia inh, Sm TGR block, AmpC detergent)
CC(C)CC1C(C#N)=C(N)Oc2n[nH]c(-c3cccs3)c21 (stereo not given)	AmpC detergent inconclusive
CCCCOc1cccc(C2C(C(=O)c3ccc(C)o3)=C(O)C(=O)N2Cc2ccco2)c1 (stereo not given)	Sm TGR block inconclusive, AmpC detergent inconclusive (no result: FBPA Giardia inh)
Cc1ccccc1Cn1nc(C)c(NC(=O)c2noc3c2CCc2ccccc2-3)c1C	AmpC inh no detg 3.98µM, AmpC detergent inconclusive
CCN(CC)c1ccc(C(=C2C=CC(=[N+](CC)CC)C=C2)c2ccccc2)cc1	FBPA Giardia inh 18µM (no result: Sm TGR block, AmpC inh no detg, AmpC detergent)
Cc1ccccc1-c1nnc(SCC(=O)NC2CCCC2)n1C	none (no result: FBPA Giardia inh)
CC1CCc2nn(CC(=O)NCCCN3CCCC3=O)cc2C1 (stereo not given)	none
CCc1ccc(CN(C)C(=O)CC2C(=O)NCCN2Cc2ccoc2)cc1 (stereo not given)	Sm TGR block 18µM
Cc1cc(CN2CCC(N3CCC(C(=O)NC4CC4)CC3)CC2)cc(C)c1O	Sm TGR block 45µM (no result: FBPA Giardia inh)
CC(C)c1ccc(NC(=O)c2cn(C3CCCCC3)c(=O)c3c2c2ccccc2n3C)cc1	none (no result: FBPA Giardia inh, AmpC inh no detg)
CCOC(=O)c1sc(/N=C/c2c(O)n(-c3ccccc3)c(=O)[nH]c2=O)c(C#N)c1C	none
COc1ccc(S(=O)(=O)n2nc(-c3cc(OC)c(OC)c(OC)c3)cc2N)cc1OC	none
COc1nccnc1NS(=O)(=O)c1ccc(NC(=S)NC(=O)c2cccnc2)cc1	FBPA Giardia inh inconclusive, Sm TGR block 20µM
COC(=O)C(NC(C)=O)(Nc1sc2c(c1C(N)=O)CCCC2)C(F)(F)F (stereo not given)	Sm TGR block inconclusive, AmpC detergent inconclusive
CCCCN(c1nc2ccccc2nc1Cl)S(=O)(=O)c1ccc(C)cc1	none
O=C(NCC(c1cccs1)S(=O)(=O)c1cccs1)c1ccccc1 (stereo not given)	Sm TGR block inconclusive (no result: FBPA Giardia inh, AmpC inh no detg)
COc1cc(C2C(=O)N(C3CCCCC3)CC(=O)N2CCc2ccccc2)ccc1OC(C)C (stereo not given)	none (no result: FBPA Giardia inh, AmpC inh no detg)
CCOC(=O)N1CCN(c2cc(=O)n(-c3ccc(Br)cc3)c(=O)[nH]2)CC1	AmpC inh no detg 0.562µM, AmpC detergent inconclusive
Cc1ccc(-c2nn(-c3ccccc3)cc2C(=O)O)o1	Sm TGR block 20µM
CCc1cc2c(=O)n(Cc3ccco3)c(SCC(=O)N3CCCc4ccccc43)nc2s1	Sm TGR block 25µM
CCN1/C(=N\N)c2cccc3cccc1c23	FBPA Giardia inh 10µM, Sm TGR block 22µM
Cc1ccccc1Oc1cc(-n2ncc(Cl)c(Cl)c2=O)ncn1	Sm TGR block 2µM
COc1cc(SC)ccc1C(=O)NCCCn1ccnc1	Sm TGR block inconclusive
O=C(Cn1cnc2sc(-c3ccccc3)cc2c1=O)NCc1ccco1	Sm TGR block 13µM
COc1nsnc1NS(=O)(=O)c1ccc(NC(=S)NC(=O)c2cccnc2)cc1	none (no result: Sm TGR block)
COc1ccc(-c2cc(C(F)(F)F)c(C#N)c(=O)[nH]2)cc1	none
C=CCn1c(SCc2nc3ccccc3nc2C)nnc1-c1ccoc1C	Sm TGR block 45µM
COc1cc2c(ccc3cc(OC)c(OC)c(O)c32)cc1O	Sm TGR block 44.7µM
O=C1c2ccccc2NC(c2ccc(-c3cccc(F)c3)o2)N1O (stereo not given)	Sm TGR block inconclusive (no result: FBPA Giardia inh)
COc1cc(OC)c(NC(=O)COCc2cc(-c3cccs3)on2)cc1Cl	none (no result: FBPA Giardia inh, AmpC inh no detg)
CCOC(=O)/C=C1\CN(CCC(C)C)S(=O)(=O)c2ccccc21	Sm TGR block 56.2µM
O=C(c1ccco1)N1CCN(C2CC(=O)N(c3ccccc3)C2=O)CC1 (stereo not given)	Sm TGR block 50µM
O=[N+]([O-])/C(C(Cl)=C(Cl)Cl)=C1\Nc2ccccc2O1	FBPA Giardia inh inconclusive, Sm TGR block 14µM
CCc1ccc(-c2nc(CS(=O)CC(=O)NCc3cccnc3)c(C)o2)cc1 (stereo not given)	Sm TGR block 40µM
Cc1ccc(C)c(N2CCN(Cc3csc(C)c3C)CC2)c1	none (no result: FBPA Giardia inh, AmpC inh no detg)
Cn1c(=O)c2c(ncn2CC(=O)N/N=C/C(Cl)=C/c2ccccc2)n(C)c1=O	none
COc1ccc2[nH]cc(C(=O)CN(C)CCc3ccc(OC)c(OC)c3)c2c1	Sm TGR block 13µM
Cc1nc2c(c(C)c1CCC(=O)NCc1ccc(Cl)cc1)c(=O)n(C)c(=O)n2C	none (no result: FBPA Giardia inh, AmpC inh no detg)
O=C(c1ccco1)N1CCN(C(=O)c2cc(-c3ccccc3)nc3ccccc23)CC1	AmpC detergent inconclusive
O=C(c1cc(-c2ccc(Cl)cc2)on1)N1CCN(c2ccc(F)cc2)CC1	AmpC detergent inconclusive
Cc1ccc(/C=N/NC(=O)c2ccc(-c3ccccc3)cc2)o1	none
C=C(C)Cn1c(C)cc(C)c(S(=O)(=O)c2ccc(C)cc2)c1=O	none (no result: Sm TGR block)
CCCCn1nc2cc(C(=O)NCc3ccc4c(c3)OCO4)ccc2c1OCC	AmpC inh no detg 0.32µM
CC(C)(C)NC(=S)NCc1ccco1	FBPA Giardia inh inconclusive, Sm TGR block 25.1µM, AmpC detergent inconclusive
S=C(NCc1cccs1)Nc1cc(Cl)cc(Cl)c1	Sm TGR block 11µM, AmpC inh no detg inconclusive, AmpC detergent inconclusive
